Experimental data reported in ChEMBL document CHEMBL4513216, “Probing the Open Global Health Chemical Diversity Library for Multistage-Active Starting Points for Next-Generation Antimalarials” (ACS Infect Dis, 2020).
Screen size: about 65,000 compounds; about 2,100 (3.2%) showed an effect of 50% or more. The median lay at about -52%. The sample holds strong results, similar compounds and a random draw of the others, so the mix is not that of the screen.

Each compound was assayed on Plasmodium falciparum (assay: Screen against P. falciparum Asexual Blood Stage (ABS), at 5uM). Settings: tested at 5 uM.
Format: functional, Dd2

SMILES	INHIBITION [%]
Cc1noc(C)c1CNC1CCN(c2ccccc2OC(F)F)C1 (stereo unspecified)	63.7
COc1ncc(CN2C[C@@H]3C[C@@H](O)CN3C[C@@H]2Cc2ccccc2)cn1	-117
CCOC(=O)[C@]12CCCN(Cc3cccs3)C[C@H]1CN(CC(C)C)C2	14.6
CCN(Cc1nc(COC)no1)C(=O)CCn1c(C)cc2ccccc21	10
Clc1ccc(N2CCC(C3CCN(Cc4cccnc4)CC3)C2)nc1 (stereo unspecified)	12.7
Cc1nc(CNCC2CCCN2c2cccnn2)cs1 (stereo unspecified)	-34.2
Cc1ccc(C2CCCN2CC(=O)N(CCC#N)c2ccccc2)cc1 (stereo unspecified)	62.4
Cc1cnn(CC2CCN(CC(O)COc3ccc(F)cc3)CC2)c1 (stereo unspecified)	-39.2
Cn1nc(COc2cccnc2)c2c1CCN(c1cnccn1)C2	-72.3
CCN(C(=O)C1=NN(c2ccccc2)C(=O)CN1)c1ccccc1	-66.6
COc1ccc(F)c(CN(CCCn2ccnc2)Cc2ccc(C)s2)c1	39.5
c1ccc(CN2CCC3(CC2)CN(c2ccccn2)CCO3)nc1	-67.1
CNC(=O)c1cnc(C=Cc2cc(OC)c(O)c(OC)c2)s1	-64.8
N#Cc1ccc(N2CCCC3(CCC(=O)N3CC3CC3)CC2)nc1 (stereo unspecified)	-26.4
CC(O)CNc1c(NCc2ccco2)c(=O)c1=O (stereo unspecified)	-192
CCn1ccnc1CN1CCN(C(C)C(=O)NC2CCCCC2)CC1 (stereo unspecified)	-83.4
O=C(c1cc(C2CC2)on1)N1CCCC(n2cncn2)C1 (stereo unspecified)	-34.5
Cc1ccc(CN(CCCn2ccnc2)Cc2cc(F)ccc2F)s1	68.8
CCc1nc(CCNC(=O)Nc2ccc(C(=O)NC)cc2)cs1	-114
OC1CCN(Cc2c(C3CCCNC3)[nH]c3ncccc23)CC1 (stereo unspecified)	-65.3
CCN(CC)S(=O)(=O)c1ccc(CNc2cc(C)nc(C)n2)cc1	-79.3
COCC(NC(=O)c1cn(-c2cccc(Cl)c2F)nn1)C1CC1 (stereo unspecified)	-24.2
Cc1c(CN2CC[C@@H](N3CCC(O)CC3)[C@H](O)C2)[nH]c2ccc(Cl)cc12	54.6
CN(C)C(C(=O)NCc1cc(C(C)(C)C)n[nH]1)c1ccc(F)cc1 (stereo unspecified)	-1.64
CN(C)c1ccc(C(=O)N2CCC(c3cc4ncccc4[nH]3)CC2)cc1	55.6
CN(C)C(=O)C1(Oc2ccc(Cl)cc2)CCNCC1	49.2

SMILES	INHIBITION [%]
O=C(C1CCOCC1)N1CCC(OCc2cccnc2)CC1	-110
Cn1ccnc1Sc1ccc(N)cn1	-78.1
Cc1nc(N2CCCC2)nc2c1CCN(C(=O)N1CCCC1)CC2	47
CC(C)(C)n1ncc(NCc2ccccc2)c(Cl)c1=O	-43.4
CN(Cc1ccco1)[C@@H]1CN(CC2CCOCC2)[C@@H]2CCCO[C@H]12	-0.241
Cc1nnsc1CN1C[C@H]2CC[C@@H](C1)N(Cc1ccccc1)C2	-69.4
CC(C)C(=O)NC1CCCN(C(=O)c2ccc(O)c(Cl)c2)C1 (stereo unspecified)	-84
CC(C)(C)C(=O)N1CCC2(CNS(=O)(=O)c3cnccc3O2)C1 (stereo unspecified)	-18.2
Cc1ccccc1C(C)N(C)Cc1nc2c(cnn2C)c(=O)[nH]1 (stereo unspecified)	-198
COc1ccc(C[C@H]2CN(C(=O)C3CC3)CC[C@H]2OC)cc1	35.6
CC(=O)N(Cc1ncc(C(C)C)o1)C1CCN(CCC#N)C1 (stereo unspecified)	57
Cc1nc(C2CCCN2C(=O)COc2ccccc2)ncc1C(N)=O (stereo unspecified)	-61
CN(C)C(=O)N1C[C@H]2CC[C@@H](C1)N(C/C=C/c1ccc(F)cc1)C2	57.8
Cc1cccc(OCc2nnc(SCC3CCCN(C)C3)o2)c1 (stereo unspecified)	28.5
OCc1cn([C@@H]2c3ccccc3C3(CCNCC3)[C@H]2O)nn1	-114
Cc1cc(CN2CCc3c(CNc4ncccn4)cncc3C2)oc1C	0.619
Cn1cc(CNC2CCC(O)CC2)c(-c2cc3ccccc3o2)n1 (stereo unspecified)	-29
c1cnc(N2CCC(OCCN3CCCCC3)C2)nc1 (stereo unspecified)	-58
c1cnc(NCc2noc3c2CN(CCN2CCCC2)CC3)nc1	-63.3
CCC1c2ccsc2CCN1Cc1cc2c(cc1OC)OCCO2 (stereo unspecified)	67.3
CCOCCN1CCN(CCOCC(F)(F)F)CC1	-38.7
CS(=O)(=O)NC[C@H]1Cn2c(-c3ccc(F)cc3)cnc2CO1	-34.5
CN1CCCCC1c1ncc2c(n1)CCN(Cc1ccc(Cl)c(F)c1)C2 (stereo unspecified)	65.6
CCc1cc(N2C[C@H](C3CC3)[C@@H](N)C2)nc(N2CCOCC2)n1	-73.7
CCc1c(C)nc2cc(C3CCN(Cc4cccnc4)C3)nn2c1O (stereo unspecified)	-81.6
